Test [1] can be described thus: APR_HepG2_CellCycleArrest_24hr: Apredica 24-hour HepG2 Assay for Cell Cycle Arrest (AID 2282905).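 Also: cell cycle arrest scored as ratio of 2N to 4N nuclear DNA content.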 The settings on record: imaging, actives raise or lower the signal. The procedure, abridged:
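Step one: dose HepG2 with test compounds, 0.39–200 uM, 0.5% DMSO, 24 hr. Step two: fix, permeabilize, stain nuclei with Hoechst 33342. Step three: image six fields per well at 20x, quantify DNA content, fit bidirectionally relative to DMSO.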

The nature of test [2]: APR_HepG2_NuclearSize_24hr: Apredica 24-hour HepG2 Assay for Nuclear Size (AID 2282907). The following applies: high-content imaging, actives raise or lower the signal. The procedure, abridged: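 After fixation and permeabilization, 24-hr-treated HepG2 cells were stained with Hoechst 33342 and imaged on an ArrayScan (20x). Doses spanned 0.39–200 uM in duplicate. Nuclear diameter changes in either direction were fitted relative to 0.5% DMSO controls.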

Test [3] is described as follows: APR_HepG2_CellLoss_24hr: Apredica 24-hour HepG2 Assay for Cell Loss (AID 2282908).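 As to AC50: fit in both directions so a hit may be cell loss or gain.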 The following applies: high-content imaging. An outline of the steps: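 Duplicate wells received compound at ten concentrations (0.39–200 uM; final DMSO 0.5% v/v). After fixation with formaldehyde, nuclei stained with Hoechst 33342 were imaged at 20x. Loss or gain of cell count was fitted relative to DMSO controls.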

A short description of test [4]: APR_HepG2_MicrotubuleCSK_24hr: Apredica 24-hour HepG2 Assay for Microtubule CSK Stabilty (AID 2282909). The settings on record: HepG2 microtubule cytoskeleton imaging, actives raise or lower the signal. An outline of the steps: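 Microtubule stability is scored from tubulin immunofluorescence in fixed HepG2 cells imaged at 20x. Cells receive ten compound concentrations up to 200 uM for 24 h; taxol and DMSO serve as positive and negative controls.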

The nature of test [5]: APR_HepG2_MitoticArrest_24hr: Apredica 24-hour HepG2 Assay for Mitotic Arrest (AID 2282910). The following applies: high-content imaging, actives raise or lower the signal. An outline of the steps:
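High-content imaging of fixed HepG2 cells labeled with Hoechst 33342 and anti-phospho-histone H3, after 24 h treatment. Ten concentrations 0.39 to 200 uM in duplicate, final DMSO 0.5%; changes fitted both directions relative to DMSO.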

A short description of test [6]: APR_HepG2_MitoMembPot_24hr: Apredica 24-hour HepG2 Assay for Mitochondrial Membrane Potential (AID 2282911). The following applies: imaging, actives raise or lower the signal. An outline of the steps:
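HepG2 cells exposed 24 h to 0.39–200 uM compounds in duplicate, 0.5% v/v DMSO final. MitoTracker Red CMXRos 250 nM loaded 30 min before formaldehyde fixation; high-content imaging at 20x, bidirectional fit versus DMSO.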

A short description of test [7]: APR_HepG2_MitoMass_24hr: Apredica 24-hour HepG2 Assay for Mitochondrial Mass (AID 2282912). The settings on record: high-content imaging, actives raise or lower the signal. An outline of the steps:
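Readout: fluorescence of MitoTracker Red CMXRos (250 nM, added 30 min pre-fixation) in fixed HepG2 cells imaged by HCS. Exposure lasted 24 hr at 0.39–200 uM; increases and decreases were both fitted relative to DMSO.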

The nature of test [8]: APR_HepG2_p53Act_24hr: Apredica 24-hour HepG2 Assay for p53 Activation (AID 2282913).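 Also: p53 protein immunofluorescence averaged per cell in HepG2 with Hoechst nuclei.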 The settings on record: high-content imaging, actives raise or lower the signal. The procedure, abridged: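 HepG2 cells exposed 24 h to compounds at 0.39–200 uM in duplicate, 0.5% v/v DMSO final; fixed, permeabilized, stained with anti-p53 antibody and Hoechst 33342; fluorescence imaging; bidirectional curve fit versus DMSO.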

Test [9] can be described thus: APR_HepG2_CellCycleArrest_72hr: Apredica 72-hour HepG2 Assay for Cell Cycle Arrest (AID 2282914). The following applies: high-content imaging, actives raise or lower the signal. The procedure, abridged: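 HepG2 cells exposed 72 h in duplicate to 0.39–200 uM compound, 0.5% DMSO final. Formaldehyde-fixed, Hoechst 33342-stained nuclei imaged at 20x, six fields per well; DNA content per valid cell quantified by cell-cycle image analysis, bidirectional fit versus DMSO.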

Test [10] in a line: APR_HepG2_CellLoss_72hr: Apredica 72-hour HepG2 Assay for Cell Loss (AID 2282915). The following applies: high-content imaging. An outline of the steps: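 Cell number comes from Hoechst 33342-labelled nuclei, imaged at 20x after 3.7% formaldehyde fixation. Dosing was 0.39–200 uM, ten concentrations in duplicate, 0.5% DMSO final, for 72 h. Bidirectional fit relative to DMSO baseline.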

The nature of test [11]: APR_HepG2_P-H2AX_72hr: Apredica 72-hour HepG2 Assay for H2AX Phosphorylation (AID 2282916).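 Also: phospho-histone H2A.x immunostain intensity per cell marking DNA damage.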 The settings on record: imaging, actives raise or lower the signal. The procedure, abridged: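 Phospho-H2A.x imaging endpoint in HepG2 after 72 hr compound exposure (0.39–200 uM, duplicate wells). Activity derived by bidirectional curve fitting with DMSO as baseline.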
The nature of test [12]: APR_HepG2_MitoMembPot_72hr: Apredica 72-hour HepG2 Assay for Mitochondrial Membrane Potential (AID 2282917). The settings on record: imaging, actives raise or lower the signal. An outline of the steps:
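Membrane potential read by MitoTracker Red CMXRos (250 nM, 30 min, pre-fixation) fluorescence imaging of HepG2 after 72 hr exposure. Ten concentrations, 0.39–200 uM, duplicate wells, 0.5% DMSO; fitted in both directions against DMSO baseline.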

Test [13] can be described thus: APR_HepG2_MitoticArrest_72hr: Apredica 72-hour HepG2 Assay for Mitotic Arrest (AID 2282918). The settings on record: high-content imaging, actives raise or lower the signal. The procedure, abridged:
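HepG2 cells treated 72 h at 0.39–200 uM, 0.5% DMSO final; formaldehyde-fixed, stained with Hoechst 33342 and phospho-histone H3 antibody, imaged by high-content fluorescence; bidirectional fit versus DMSO.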

Test [14] is described as follows: APR_HepG2_P-H2AX_24hr: Apredica 24-hour HepG2 Assay for H2AX Phosphorylation (AID 2282920). The settings on record: high-content imaging, actives raise or lower the signal. The procedure, abridged:
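HepG2 cells dosed 24 h at 0.39–200 uM (10 points, duplicate, 0.5% DMSO final). Formaldehyde-fixed and permeabilized, then immunostained for phospho-H2A.x with Hoechst. Fluorescence quantified by high-content imaging, fitted bidirectionally versus DMSO.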

A short description of test [15]: APR_HepG2_StressKinase_72hr: Apredica 72-hour HepG2 Assay for Stress Kinase (AID 2282921). The following applies: HepG2 stress kinase (phospho-c-Jun) imaging, actives raise or lower the signal. An outline of the steps:
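Stress kinase signal reflects nuclear phospho-c-Jun staining in fixed, permeabilized cells exposed 72 h to compound at 0.39–200 uM; DMSO-normalized, fitted for increases or decreases.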

A short description of test [16]: APR_HepG2_StressKinase_24hr: Apredica 24-hour HepG2 Assay for Stress Kinase (AID 2282922). The settings on record: HepG2 stress kinase (phospho-c-Jun) imaging, actives raise or lower the signal. The procedure, abridged:
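High-content imaging of phospho-c-Jun immunofluorescence in fixed, permeabilized HepG2 cells after 24 h dosing. Ten concentrations, 0.39 to 200 uM, run in duplicate at 0.5% v/v DMSO; gain or loss of signal versus DMSO.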

A short description of test [17]: APR_HepG2_p53Act_72hr: Apredica 72-hour HepG2 Assay for p53 Activation (AID 2282923).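 Also: average cellular p53 protein immunofluorescence intensity in HepG2 cells.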 The following applies: high-content imaging, actives raise or lower the signal. The procedure, abridged:
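Fixed-cell p53 staining (sheep primary, Cy5 secondary) measured by fluorescence imaging following 72 hr treatment at 0.39–200 uM in 0.5% DMSO; DMSO served as negative control and baseline.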

Test [18] in a line: APR_HepG2_MitoMass_72hr: Apredica 72-hour HepG2 Assay for Mitochondrial Mass (AID 2282924).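 Also: MitoTracker Red CMXRos stain intensity per cell imaged as mitochondrial mass.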 The settings on record: high-content imaging, actives raise or lower the signal. An outline of the steps: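 Readout is imaged MitoTracker Red (250 nM, 30 min, pre-fixation) signal, fitted bidirectionally against DMSO baseline. Human HepG2 liver cells received compound 0.39–200 uM in duplicate for 72 hr, final DMSO 0.5%.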

A short description of test [19]: APR_HepG2_NuclearSize_72hr: Apredica 72-hour HepG2 Assay for Nuclear Size (AID 2282925). The following applies: high-content imaging, actives raise or lower the signal. The procedure, abridged: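 Nuclear size was read by high-content imaging of Hoechst 33342 stain after formaldehyde fixation. Compounds ran 72 h on HepG2 at 0.39 to 200 uM, with final DMSO 0.5% v/v. Curves fitted both directions relative to DMSO control.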

A short description of test [20]: APR_HepG2_MicrotubuleCSK_72hr: Apredica 72-hour HepG2 Assay for Microtubule CSK Stabilty (AID 2282919). The following applies: HepG2 microtubule cytoskeleton, high-content imaging, actives raise or lower the signal. An outline of the steps:
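High-content imaging of alpha-tubulin staining in fixed HepG2 cells after 72 hr treatment with ten concentrations from 0.39 to 200 uM (0.5% DMSO). Fitting was bidirectional against DMSO; taxol served as positive control.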

The term AC50 denotes the concentration at which the activity in the assay is half-maximal.

Activity calls are given as the source filed them. The calls were made as follows: active = hit-call score of the fitted dose curve at least 0.9, where 1 is the maximum; inactive = score below 0.9.

As for `ClCCOCCCl`, the outcome in test [1], in test [2], in test [3], in [4], in test [5] and in test [6] was inactive. The molecule was called inactive in test [7], in [8], in test [9], in [10], in test [11] and in [12]. Besides, the call in test [13], in [14], in [15], in [16], in [17] and in [18] was inactive. For the same molecule, in test [19], the result was inactive.

Take `CC(C)(C)OOC(C)(C)CCC(C)(C)OOC(C)(C)C`: the outcome in test [1], in [2], in [3], in test [4], in test [5] and in test [6] was inactive. In addition, the result in [8], in test [11], in test [20], in test [14], in [15] and in [16] was inactive. For the same molecule, the result in test [17], in test [18] and in test [19] was inactive. The AC50 is 56.5 µM (active) in test [7], 56.1 µM (active) in test [10], 52.8 µM (active) in [12] and 54.8 µM (active) in [13].

As to `Oc1ccccc1Cl`, the molecule was called inactive in [1], in test [2], in test [3], in test [4], in test [5] and in [6]. Moreover, the molecule was classed as inactive in test [7], in test [8], in test [10], in [11], in [12] and in [13]. For the same molecule, the call in test [20], in [14], in [15], in test [16], in [17] and in [18] was inactive. Moreover, the outcome in test [19] was inactive.

Turning to `O=P(OCCCl)(OCCCl)OCCCl`, the call in test [1], in [2], in test [3], in test [4], in test [5] and in test [6] was inactive. Further, the call in test [7], in [8], in test [9], in [10], in [11] and in [14] was inactive. In addition, the molecule was classed as inactive in test [15], in test [16], in [17] and in test [19].

`CC(C)(O)c1cnn2c(-c3ccc(F)c(-c4c(F)cccc4C#N)c3)cnc2n1`: the outcome in test [1], in test [2], in test [8], in test [9], in test [15] and in [17] was inactive. In addition, the outcome in test [19] was inactive. In addition, the AC50 is 23.4 µM (active) in [3]; 89.9 µM (active) in [4]; 42.1 µM (active) in test [5]; 33.1 µM (active) in test [6]; 81.4 µM (active) in test [7]; 23.9 µM (active) in [10]. Moreover, the AC50 is 30.1 µM (active) in [11]; 83.9 µM (active) in [12]; 25.9 µM (active) in test [13]; 31.4 µM (active) in test [14]; 51.5 µM (active) in [16]; 76.1 µM (active) in test [18].

As to `OCCCBr`, the call in test [1], in test [2], in test [3], in test [4], in test [5] and in test [6] was inactive. The molecule was classed as inactive in test [7], in test [8], in test [10], in [11], in [12] and in [13]. The call in test [20], in test [14], in [15], in test [16], in [17] and in [18] was inactive. For the same molecule, in test [19], the outcome was inactive.

Regarding `COc1cc(C=O)cc2c1[C@H](COC(N)=O)[C@]1(OC(C)=O)ON2C[C@H]2[C@@H]1N2C(C)=O`, the call in test [1], in [2], in test [3], in [4], in test [5] and in test [7] was inactive. The result in [8], in test [10], in test [11], in test [12], in test [13] and in test [20] was inactive. Besides, the call in test [14], in [15], in test [16], in test [17], in test [18] and in test [19] was inactive. Moreover, the AC50 in test [6] was 0.474 µM (active).

Values taken from PubChem BioAssay (EPA / NIEHS).
